Drawing on article PMC7862700, “An all-to-all approach to the identification of sequence-specific readers for epigenetic DNA modifications on cytosine”, this text covers binding signal for 7 sequences.

Holding throughout (assay): DAPPL (digital affinity profiling via proximity ligation, sequencing); 10 mM Tris-HCl pH 7.5, 50 mM NaCl, 1 mM DTT, 4% glycerol, room temperature, 30 min; GST-TFs on glutathione beads, 16-mer random dsDNA library, 0.1% formaldehyde crosslink after washing; high values mean tight binding
What all share (conditions): protein: recombinant; tags: N-terminal GST; dsDNA, one strand shown

In assay [1] the target is T1, FLI1 (Homo sapiens, UniProt Q01543 1-452).
T1 sequence: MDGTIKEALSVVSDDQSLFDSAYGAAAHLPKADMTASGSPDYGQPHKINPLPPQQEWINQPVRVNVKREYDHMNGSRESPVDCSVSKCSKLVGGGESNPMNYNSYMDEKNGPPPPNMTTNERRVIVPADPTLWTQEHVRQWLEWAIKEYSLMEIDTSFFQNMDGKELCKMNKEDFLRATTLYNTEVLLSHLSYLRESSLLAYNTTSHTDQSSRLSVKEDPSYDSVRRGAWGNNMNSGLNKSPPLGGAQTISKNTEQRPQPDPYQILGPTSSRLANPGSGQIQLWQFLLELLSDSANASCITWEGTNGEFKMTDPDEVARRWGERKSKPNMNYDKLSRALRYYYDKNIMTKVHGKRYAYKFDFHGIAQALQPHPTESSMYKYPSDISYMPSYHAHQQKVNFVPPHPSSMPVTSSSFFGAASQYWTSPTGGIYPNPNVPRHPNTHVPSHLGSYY
The gist of the method:
(§1)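 Pools were built from human transcription factors expressed in yeast as GST fusions, captured on glutathione beads and DNA-barcoded, along with a tag-only sample. Incubation with 200 nmole of a 16-mer random double-stranded DNA library lasted 30 min at room temperature in Tris/NaCl/DTT/glycerol buffer, and was followed by washing, 0.1% formaldehyde crosslinking, proximity ligation, PCR amplification and Illumina NextSeq500 sequencing. Binding signal is the quotient of each hexamer's read frequency for a factor and its frequency for the tag-only sample.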

Assay [2] has as its target T2, ELK1 (Homo sapiens, UniProt P19419 1-428).
T2 sequence: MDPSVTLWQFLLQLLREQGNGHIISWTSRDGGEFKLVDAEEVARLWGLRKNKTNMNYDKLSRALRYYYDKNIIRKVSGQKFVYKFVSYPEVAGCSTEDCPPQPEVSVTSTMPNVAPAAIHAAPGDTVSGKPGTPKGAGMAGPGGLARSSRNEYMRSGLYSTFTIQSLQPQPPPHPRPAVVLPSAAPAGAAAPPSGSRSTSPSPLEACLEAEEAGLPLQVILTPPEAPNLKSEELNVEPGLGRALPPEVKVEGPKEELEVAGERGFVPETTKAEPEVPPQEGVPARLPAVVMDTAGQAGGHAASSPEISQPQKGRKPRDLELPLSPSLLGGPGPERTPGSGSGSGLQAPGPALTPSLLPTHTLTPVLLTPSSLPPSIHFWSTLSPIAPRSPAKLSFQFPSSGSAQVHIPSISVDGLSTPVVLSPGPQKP
The gist of the method: as §1

Assay [3] concerns the target T3, GABPA (Homo sapiens, UniProt Q06546 1-454).
T3 sequence: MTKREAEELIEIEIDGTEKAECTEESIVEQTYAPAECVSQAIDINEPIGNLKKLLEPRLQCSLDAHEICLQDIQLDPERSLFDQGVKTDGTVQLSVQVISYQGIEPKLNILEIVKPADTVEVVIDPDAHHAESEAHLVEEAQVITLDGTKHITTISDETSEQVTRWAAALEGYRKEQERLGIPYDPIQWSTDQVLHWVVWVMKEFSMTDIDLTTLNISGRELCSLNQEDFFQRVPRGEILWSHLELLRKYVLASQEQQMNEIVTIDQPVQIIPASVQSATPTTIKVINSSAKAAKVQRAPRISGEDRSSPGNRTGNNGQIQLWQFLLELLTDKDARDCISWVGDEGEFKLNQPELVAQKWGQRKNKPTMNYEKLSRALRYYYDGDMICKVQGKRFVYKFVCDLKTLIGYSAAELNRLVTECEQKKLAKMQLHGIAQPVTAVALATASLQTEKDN
The gist of the method: as §1

The target in assay [4] is T4, ERG (Homo sapiens, UniProt P11308 1-479).
T4 sequence: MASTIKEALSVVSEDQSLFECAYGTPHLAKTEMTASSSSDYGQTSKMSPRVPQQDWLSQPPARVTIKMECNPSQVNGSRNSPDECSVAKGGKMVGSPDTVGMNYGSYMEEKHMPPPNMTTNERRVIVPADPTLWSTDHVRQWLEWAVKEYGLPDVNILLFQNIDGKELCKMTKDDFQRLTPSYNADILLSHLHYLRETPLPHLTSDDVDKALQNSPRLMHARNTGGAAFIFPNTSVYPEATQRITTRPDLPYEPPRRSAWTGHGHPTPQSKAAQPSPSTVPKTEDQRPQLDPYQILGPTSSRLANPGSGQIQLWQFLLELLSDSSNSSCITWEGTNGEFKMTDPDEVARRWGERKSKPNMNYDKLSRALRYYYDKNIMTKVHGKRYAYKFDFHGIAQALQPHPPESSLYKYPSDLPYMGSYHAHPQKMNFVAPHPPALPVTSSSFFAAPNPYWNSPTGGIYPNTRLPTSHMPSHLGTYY
The gist of the method: as §1

Assay [5] deals with ELF1 (Homo sapiens, UniProt P32519 1-619). The gist of the method:
as §1

The target of assay [6] is T5, EHF (Homo sapiens, UniProt Q9NZC4 1-300).
T5 sequence: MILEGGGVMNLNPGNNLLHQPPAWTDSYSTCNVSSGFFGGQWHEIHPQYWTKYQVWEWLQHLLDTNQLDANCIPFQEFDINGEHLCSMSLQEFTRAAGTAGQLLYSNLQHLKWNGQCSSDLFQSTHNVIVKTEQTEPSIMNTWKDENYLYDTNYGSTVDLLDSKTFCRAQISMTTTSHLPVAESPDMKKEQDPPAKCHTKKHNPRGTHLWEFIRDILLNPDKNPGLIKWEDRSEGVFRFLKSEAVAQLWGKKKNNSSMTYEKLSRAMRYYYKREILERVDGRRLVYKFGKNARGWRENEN
The gist of the method:
as §1

Assay [7] has as its target SPI1 (Homo sapiens, UniProt P17947 1-270). The gist of the method: as §1
The target in assay [8] is SPIB (Homo sapiens, UniProt Q01892 1-262). The gist of the method:
as §1

In assay [9] the target is T6, ELK3 (Homo sapiens, UniProt P41970 1-407).
T6 sequence: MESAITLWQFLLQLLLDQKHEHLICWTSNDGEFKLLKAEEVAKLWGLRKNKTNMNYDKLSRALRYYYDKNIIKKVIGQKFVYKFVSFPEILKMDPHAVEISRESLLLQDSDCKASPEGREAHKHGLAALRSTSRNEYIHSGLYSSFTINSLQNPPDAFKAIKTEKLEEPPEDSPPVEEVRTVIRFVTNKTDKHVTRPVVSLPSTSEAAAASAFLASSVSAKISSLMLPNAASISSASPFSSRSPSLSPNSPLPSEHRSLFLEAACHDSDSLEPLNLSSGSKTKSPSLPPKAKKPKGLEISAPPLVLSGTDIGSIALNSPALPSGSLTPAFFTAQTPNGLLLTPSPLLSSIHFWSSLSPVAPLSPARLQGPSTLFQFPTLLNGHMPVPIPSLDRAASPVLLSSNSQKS
The gist of the method: as §1

SPIB, sequence (Q01892 whole entry): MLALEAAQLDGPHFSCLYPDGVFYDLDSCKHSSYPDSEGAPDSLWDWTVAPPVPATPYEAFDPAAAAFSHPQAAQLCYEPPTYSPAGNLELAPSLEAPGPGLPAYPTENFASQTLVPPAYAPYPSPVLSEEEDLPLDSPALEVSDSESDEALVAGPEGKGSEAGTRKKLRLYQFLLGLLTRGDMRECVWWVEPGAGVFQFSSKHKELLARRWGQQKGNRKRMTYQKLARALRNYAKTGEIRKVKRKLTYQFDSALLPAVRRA
ELF1, sequence (P32519 whole entry): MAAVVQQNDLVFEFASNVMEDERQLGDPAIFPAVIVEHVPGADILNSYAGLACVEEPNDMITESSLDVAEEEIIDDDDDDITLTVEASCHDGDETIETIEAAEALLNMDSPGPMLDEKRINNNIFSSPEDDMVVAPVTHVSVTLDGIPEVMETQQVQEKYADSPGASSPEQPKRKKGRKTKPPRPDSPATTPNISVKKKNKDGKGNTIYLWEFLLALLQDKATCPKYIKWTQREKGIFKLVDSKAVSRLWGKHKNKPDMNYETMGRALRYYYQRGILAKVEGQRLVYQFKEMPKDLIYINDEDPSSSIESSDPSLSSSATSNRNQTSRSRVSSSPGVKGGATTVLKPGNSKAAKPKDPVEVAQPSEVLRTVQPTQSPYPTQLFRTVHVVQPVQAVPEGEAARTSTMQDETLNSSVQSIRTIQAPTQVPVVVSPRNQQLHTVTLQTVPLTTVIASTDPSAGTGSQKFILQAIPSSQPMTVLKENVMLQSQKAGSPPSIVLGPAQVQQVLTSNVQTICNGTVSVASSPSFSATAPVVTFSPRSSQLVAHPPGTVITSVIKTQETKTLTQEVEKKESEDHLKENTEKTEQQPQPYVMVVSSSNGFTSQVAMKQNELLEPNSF

Take ATTAAA: the binding signal was 1.14 fold enrichment (6-mer frequency, TF over GST control) in [1]; 1.1 fold enrichment (6-mer frequency, TF over GST control) in assay [2]; 1.16 fold enrichment (6-mer frequency, TF over GST control) in assay [3]; 1.09 fold enrichment (6-mer frequency, TF over GST control) in assay [4]; 1.2 fold enrichment (6-mer frequency, TF over GST control) in assay [5]; 1.14 fold enrichment (6-mer frequency, TF over GST control) in assay [6]. The binding signal is 1.13 fold enrichment (6-mer frequency, TF over GST control) in assay [7]; 1.19 fold enrichment (6-mer frequency, TF over GST control) in assay [8]; 1.16 fold enrichment (6-mer frequency, TF over GST control) in assay [9].

For the sequence TTCGTT, the binding signal in assay [1] was 1.33 fold enrichment (6-mer frequency, TF over GST control); in assay [2] it was 1.4 fold enrichment (6-mer frequency, TF over GST control); in assay [3], 1.33 fold enrichment (6-mer frequency, TF over GST control); in assay [4], 1.25 fold enrichment (6-mer frequency, TF over GST control); in [5] it was 1.32 fold enrichment (6-mer frequency, TF over GST control); in [6], 1.36 fold enrichment (6-mer frequency, TF over GST control). For the same sequence, the binding signal is 1.29 fold enrichment (6-mer frequency, TF over GST control) in [7]; 1.33 fold enrichment (6-mer frequency, TF over GST control) in assay [8]; 1.24 fold enrichment (6-mer frequency, TF over GST control) in assay [9].

Turning to TCCATG, the binding signal in assay [1] was 1.17 fold enrichment (6-mer frequency, TF over GST control); in [2], 1.18 fold enrichment (6-mer frequency, TF over GST control); in [3], 1.1 fold enrichment (6-mer frequency, TF over GST control); in [4], 1.09 fold enrichment (6-mer frequency, TF over GST control); in assay [5] it was 1.11 fold enrichment (6-mer frequency, TF over GST control); in assay [6], 1.17 fold enrichment (6-mer frequency, TF over GST control). Moreover, the binding signal is 1.1 fold enrichment (6-mer frequency, TF over GST control) in assay [7]; 1.13 fold enrichment (6-mer frequency, TF over GST control) in [8]; 1.24 fold enrichment (6-mer frequency, TF over GST control) in [9].

On to ATATCG, for which the binding signal was 1.09 fold enrichment (6-mer frequency, TF over GST control) in assay [1]; 1.16 fold enrichment (6-mer frequency, TF over GST control) in assay [2]; 1.14 fold enrichment (6-mer frequency, TF over GST control) in assay [3]; 1.08 fold enrichment (6-mer frequency, TF over GST control) in assay [4]; 1.16 fold enrichment (6-mer frequency, TF over GST control) in assay [5]; 1.13 fold enrichment (6-mer frequency, TF over GST control) in [6]. The binding signal is 1.23 fold enrichment (6-mer frequency, TF over GST control) in assay [7]; 1.17 fold enrichment (6-mer frequency, TF over GST control) in [8]; 1.19 fold enrichment (6-mer frequency, TF over GST control) in assay [9].

Regarding CAATTC, the binding signal in assay [1] is 1.33 fold enrichment (6-mer frequency, TF over GST control); in assay [2], 1.27 fold enrichment (6-mer frequency, TF over GST control); in assay [3], 1.19 fold enrichment (6-mer frequency, TF over GST control); in assay [4], 1.29 fold enrichment (6-mer frequency, TF over GST control); in assay [5] it was 1.25 fold enrichment (6-mer frequency, TF over GST control); in assay [6], 1.24 fold enrichment (6-mer frequency, TF over GST control). Besides, the binding signal in assay [7] is 1.24 fold enrichment (6-mer frequency, TF over GST control); in assay [8], 1.44 fold enrichment (6-mer frequency, TF over GST control); in [9], 1.2 fold enrichment (6-mer frequency, TF over GST control).

GTCCTA: the binding signal in [1] is 1.15 fold enrichment (6-mer frequency, TF over GST control); in assay [2], 1.19 fold enrichment (6-mer frequency, TF over GST control); in assay [3] it was 1.22 fold enrichment (6-mer frequency, TF over GST control); in assay [4], 1.14 fold enrichment (6-mer frequency, TF over GST control); in [5], 1.12 fold enrichment (6-mer frequency, TF over GST control); in assay [6] it was 1.16 fold enrichment (6-mer frequency, TF over GST control). Also, the binding signal was 1.16 fold enrichment (6-mer frequency, TF over GST control) in [7]; 1.18 fold enrichment (6-mer frequency, TF over GST control) in assay [8]; 1.12 fold enrichment (6-mer frequency, TF over GST control) in assay [9].

Regarding CTGGCT, the binding signal in assay [1] is 1.33 fold enrichment (6-mer frequency, TF over GST control); in assay [2] it was 1.31 fold enrichment (6-mer frequency, TF over GST control); in assay [3], 1.37 fold enrichment (6-mer frequency, TF over GST control); in assay [4] it was 1.3 fold enrichment (6-mer frequency, TF over GST control); in assay [5] it was 1.25 fold enrichment (6-mer frequency, TF over GST control); in assay [6], 1.26 fold enrichment (6-mer frequency, TF over GST control). Also, the binding signal in [7] is 1.18 fold enrichment (6-mer frequency, TF over GST control); in assay [8], 1.22 fold enrichment (6-mer frequency, TF over GST control); in assay [9] it was 1.12 fold enrichment (6-mer frequency, TF over GST control).
